Hits are enriched below; roughly 3.1% of the tested compounds scored in any of these assays.
PI4K2A block – inhibitors of human PI4K2A; Q9BTU6; AID 1346378; purified PI4K2A, ADP-Glo luminescence, 1 h; stronger effect = lower value; actives 0.13% (n = 420,000); activity change, negative = inhibition, % at 76.9 µM; in the data active = activity change below about -50%; inconclusive = mostly about -30% to -49%;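 also: -100% = wells without enzyme as full effect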
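Compounds are screened against recombinant PI4K2A using PI as substrate and ATP, the latter dispensed at 300 microM. Reactions run one hour at ambient temperature before ADP-Glo detection; full inhibition defined by wells lacking enzyme.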
VDR inhibitor – inhibitors of human vitamin D receptor; P11473; Potency, µM, for the others: max response, negative = inhibition, most hits filed as inhibitors; actives 0.93% (n = 400,000); VDR-SRC2-3 peptide fluorescence polarization, 2 h; AID 504847; also: potency is read from the fitted curve at half-maximal effect; % is scaled to controls: 0 for no effect and ±100 for the full control effect
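Compounds are added to VDR with labelled SRC2-3 coactivator peptide and held 2 h at room temperature. Inhibition of the VDR–peptide interaction is then read as a change in fluorescence polarization.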
PLK1 PBD block – blocks phosphopeptide binding to human PLK1 polo-box domain; Plk1 PBD binding of FITC phosphopeptide, fluorescence polarization; actives 2.8% (n = 360,000); P53350; Potency, µM, without a hit: max response, negative = inhibition, most hits filed as inhibitors; also: potency is read from the fitted curve at half-maximal effect; series mostly up to about 57 µM; % is scaled to controls: 0 for no effect and ±100 for the full control effect; nearly all actives have a fitted effect of over 65% in size
Target sequence (P53350 whole entry, looked up, the tested form may be a part): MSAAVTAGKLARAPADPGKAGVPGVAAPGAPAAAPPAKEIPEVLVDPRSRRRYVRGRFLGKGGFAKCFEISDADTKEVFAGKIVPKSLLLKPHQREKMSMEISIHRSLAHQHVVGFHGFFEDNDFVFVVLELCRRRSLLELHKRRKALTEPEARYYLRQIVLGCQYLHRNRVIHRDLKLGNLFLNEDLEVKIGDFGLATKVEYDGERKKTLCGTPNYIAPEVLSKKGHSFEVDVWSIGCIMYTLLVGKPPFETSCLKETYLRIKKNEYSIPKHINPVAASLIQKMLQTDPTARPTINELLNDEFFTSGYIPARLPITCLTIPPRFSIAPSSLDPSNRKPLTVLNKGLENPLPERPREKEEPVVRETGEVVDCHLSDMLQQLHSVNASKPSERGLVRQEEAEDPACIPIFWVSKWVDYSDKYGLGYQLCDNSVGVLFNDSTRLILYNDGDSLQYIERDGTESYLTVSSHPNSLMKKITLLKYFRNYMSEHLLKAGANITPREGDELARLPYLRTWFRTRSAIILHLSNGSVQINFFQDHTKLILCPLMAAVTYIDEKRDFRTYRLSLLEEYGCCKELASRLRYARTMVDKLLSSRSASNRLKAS
GCN5L2 inh-1 – blocks human GCN5L2 histone acetyltransferase. GCN5L2 HAT assay, ThioGlo1 CoA-SH fluorescence. Potency, µM (top dose mostly 58.9 µM), inactives show at the top dose activity change, negative = inhibition, hits mostly inhibitors. AID 504327. actives 0.21% (n = 390,000); also: potency is read from the fitted curve at half-maximal effect; % is scaled to controls: 0 for no effect and ±100 for the full control effect
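Fluorescence readout, Ex340nm/Em540nm: ThioGlo1 (50uM final) reacts with free CoA thiol released as 20nM GCN5L2 acetylates H3(1-25) peptide (75uM) using acetyl-CoA (70uM). Compound and enzyme sat 15 min beforehand; 20 min room-temperature reaction.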
GLS inh – glutaminase GLS (human) inhibition | actives 0.21% (n = 410,000) | AID 624170 | GLS enzymatic activity, qHTS titration | Potency, µM (series often up to 45.5 µM), inactives show at the highest dose activity change, negative = inhibition, most hits filed as inhibitors | O94925; also: potency is read from the fitted curve at half-maximal effect; % is scaled to controls: 0 for no effect and ±100 for the full control effect
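Compounds were pin-transferred onto hKGA, after which L-glutamine (1 mM solution) and a detection mix of glutamate oxidase, HRP and Amplex Red were added. Initial and 30 min RT fluorescence reads were collected.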
GCN5L2 inh-2 – confirmation of human GCN5L2 histone acetyltransferase inhibitors | shares compounds with GCN5L2 inh-1 | GCN5L2 HAT, ThioGlo1 CoA fluorescence, 20 min | Potency, µM, actives largely listed as inhibitors | actives 70% (n = 140) | AID 588347
VDR inh confirm – confirmation of human vitamin D receptor inhibitors | shares compounds with VDR inhibitor | VDR-coactivator inhibition assay, qHTS confirmation | Potency, µM, actives largely listed as inhibitors | actives 89% (n = 840) | AID 602199; also: potency is read from the fitted curve at half-maximal effect
VDR FP fluor – confirmation of human VDR-coactivator binding inhibitors, fluorescein label. VDR-coactivator binding, fluorescein fluorescence polarization. actives 48% (n = 840). Potency, µM (highest dose often 57.1 µM), without a hit: top-dose activity change, negative = inhibition, actives largely listed as inhibitors. shares compounds with VDR inhibitor; also: potency is read from the fitted curve at half-maximal effect
VDR bla – inhibits human VDR in beta-lactamase reporter cells; AID 602202; shares compounds with VDR inhibitor; actives 23% (n = 840); Potency, µM (titrated, usually from 46.1 µM), inactives show at the highest dose activity change, negative = inhibition, usual class: inhibitors; VDR beta-lactamase reporter cells, FRET ratio; cells co-treated with VDR agonist LG190178; also: potency is read from the fitted curve at half-maximal effect; % is scaled to controls: 0 for no effect and ±100 for the full control effect
VDR cytotox – cell toxicity, VDR inhibitor hit counter-screen | shares compounds with VDR inhibitor | cytotoxicity counter-screen, cell viability, qHTS | Potency, µM (highest dose often 48.3 µM), for the others: top-dose activity change, negative = cytotoxicity, actives largely listed as cytotoxic | actives 18% (n = 840);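 also: potency is read from the fitted curve at half-maximal effect; plate controls were DMSO for no effect and high-concentration cycloheximide for full effect; nearly all actives have a fitted effect of over 75% in size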
TbPYK inh – confirmation of Trypanosoma brucei pyruvate kinase inhibitors | shares compounds with PLK1 PBD block | recombinant TbPYK, Kinase-Glo ATP luminescence | Potency, µM (titrated, usually from 76.9 µM), inactives show at the top dose activity change, negative = inhibition, most hits filed as inhibitors | actives 67% (n = 890) | AID 720569; also: potency is read from the fitted curve at half-maximal effect; % is scaled to controls: 0 for no effect and ±100 for the full control effect; nearly all actives have a fitted effect of over 70% in size
TbPYK ADP-Glo – orthogonal confirmation of Trypanosoma brucei pyruvate kinase inhibitors. shares compounds with PLK1 PBD block. recombinant TbPYK, ADP-Glo luminescence, 60 min. Potency, µM (titrated, usually from 76.9 µM), without a hit: at the highest dose activity change, negative = inhibition, actives largely listed as inhibitors. actives 62% (n = 890). AID 720584; also: potency is read from the fitted curve at half-maximal effect; % is scaled to controls: 0 for no effect and ±100 for the full control effect; nearly all actives have a fitted effect of over 75% in size
Numbers without * were called inactive; ? = inconclusive; nt = not tested or not shown. Unless noted, calls follow the shape of the dose curve; as a rule, active = well fitted curve in the direction sought with a large enough effect; inconclusive = small, poorly fitted or top-dose-only effect, or another doubt; inactive = no such curve, though single readings can be large; an effect the other way counts as inactive or inconclusive.

SMILES	PI4K2A block	VDR inhibitor	PLK1 PBD block	GCN5L2 inh-1	GLS inh	GCN5L2 inh-2	VDR inh confirm	VDR FP fluor	VDR bla	VDR cytotox	others
COc1cc(N=c2ssnc2Cl)cc(OC)c1OC	7	?	0.95µM*	10µM*	?	3.6*	nt	nt	nt	nt	TbPYK inh=3.5µM*;TbPYK ADP-Glo=6.3µM*
CCn1c2ccccc2c2nc3cc(S(=O)(=O)N4CCOCC4)ccc3nc21	3	28µM*	0.67µM*	?	1%	?	6*	?	10%	?
Cc1cccc(C)c1NC(=O)c1nc(S(=O)(=O)Cc2ccccc2F)ncc1Cl	nt	nt	nt	nt	nt	nt	?	4µM*	6.5µM*	?
O=C(NC1(O)C(=O)c2ccccc2C1=O)c1ccc(C(F)(F)F)cc1	?	1.8µM*	-16%	-8%	-13%	nt	4.7*	?	22%	11%
O=C1C=CC(=O)C(C2=C3C(=O)N(CCc4ccccc4)CC(=O)N3CCC2)=C1	-7	32µM*	?	14µM*	?	18*	nt	nt	nt	nt	TbPYK inh=0.56µM*;TbPYK ADP-Glo=0.89µM*
COc1ccc(NC(=O)/C(Cl)=C(/Cl)S(=O)(=O)Cc2ccc(C)cc2)cn1	4	16µM*	21µM*	-6%	-1%	nt	19*	13µM*	5.8µM*	21µM*
Cn1cnc([N+](=O)[O-])c1S(=O)(=O)c1cccc(Cl)c1	-5	45µM*	?	1%	2%	nt	?	25µM*	?	10µM*
CCOC(=O)c1cc(=O)c2c(OCC(COc3cccc4oc(C(=O)OCC)cc(=O)c34)OC(=O)[C@@H](N)CCCCN)cccc2o1	-3	nt	nt	nt	nt	nt	nt	nt	nt	nt
Cn1c(CO)nc2cc(N)ccc21	-4	3%	-10%	-12%	8%	nt	nt	nt	nt	nt
Cc1ccc(N2C(=O)C(CC(=O)Nc3ccc(F)cc3)N(Cc3ccc4c(c3)OCO4)C2=O)cc1 (centres undefined)	5	-4%	nt	-9%	0%	nt	nt	nt	nt	nt
CC1=NOC(=O)/C1=C\c1ccc(-c2ccccc2Br)o1	-6	13µM*	0.42µM*	13µM*	?	11*	9.5*	?	?	?	TbPYK inh=?;TbPYK ADP-Glo=-29%
COC(=O)C1=C(C)N(Cc2ccco2)C(=O)/C1=C\c1ccc([N+](=O)[O-])cc1	-19	22µM*	-27%	-8%	-3%	nt	?	28%	-29%	?
COC(=O)c1cccc(Cn2ccc3ccc(-c4ccc5ccn(C(=O)c6cccc(OC)c6)c5c4)cc32)c1	-3	nt	nt	nt	nt	nt	nt	nt	nt	nt
Cc1ccc2cc(CN(CC(C)C)C(=O)C3CCCO3)c(=O)[nH]c2c1 (centres undefined)	-4	3%	-8%	-2%	0%	nt	nt	nt	nt	nt	TbPYK inh=-20%;TbPYK ADP-Glo=-28%
CCCCOc1ccc(/C=C/C(=O)OCC(=O)NC(=O)NCC(C)C)cc1OCC	0	-7%	-11%	5%	1%	nt	nt	nt	nt	nt	TbPYK inh=4%;TbPYK ADP-Glo=-2%
O=c1[nH]c(/C=C/c2ccc(Cl)cc2Cl)c([N+](=O)[O-])c(=O)[nH]1	-8	18µM*	-15%	-24%	-3%	nt	4.7*	?	-16%	21%
COc1ccc(OC)c(NC(=O)c2nc(S(=O)(=O)Cc3ccccc3F)ncc2Cl)c1	nt	nt	nt	nt	nt	nt	2.8*	4µM*	16µM*	11µM*
CCC(=O)Nc1ccc2c(c1)nc1n2CCN(C2CCCCC2)C1	-3	-13%	?	-8%	-12%	nt	nt	nt	nt	nt
COc1cccc(CCNC(=O)c2ccc(Cn3c(SCc4ccccc4)nc4cccnc43)cc2)c1	1	0%	nt	-3%	0%	nt	nt	nt	nt	nt
S=C(Nc1ccc(Oc2ccccc2)cc1)N1CCN(c2ccccn2)CC1	2	-12%	24µM*	0%	2%	nt	nt	nt	nt	nt
O=S(=O)(Nc1cc2nc3ccccc3nc2n1Cc1ccccc1)c1ccc(Cl)cc1	?	40µM*	?	?	-8%	nt	30*	33%	?	?
CCOc1cc(/C=C2\C(=O)ON=C2c2ccccc2)cc(Br)c1O	-24	25µM*	?	1%	8.9µM*	nt	3.8*	179%	?	-11%
Cc1ccc(S(=O)(=O)NNC(=O)C2CCN(S(=O)(=O)c3ccc(C)cc3)CC2)cc1	0	-1%	-7%	-3%	26%	nt	nt	nt	nt	nt	TbPYK inh=4%;TbPYK ADP-Glo=-3%
CCOC(=O)c1sc(NC(=O)CSc2nnc(Cc3ccccc3)o2)c(C#N)c1C	-15	13µM*	1.7µM*	?	-9%	10*	3*	?	73%	-2%
Nc1c(C(=O)N2CCCCC2)sc(=S)n1-c1ccccc1	0	?	3µM*	?	-8%	?	7.1*	7.1µM*	-8%	1%
O=C(Nc1nc(-c2ccccn2)cs1)c1cc2ccccc2o1	-5	7%	-11%	-18%	8%	nt	nt	nt	nt	nt
O=C1NCC(O)=C1C=NCCO	-2	-11%	-10%	-1%	10%	nt	nt	nt	nt	nt
O=C(OC12CCCN(C1)/C(=C/c1cccc(Cl)c1)C2)c1ccno1 (centres undefined)	3	nt	nt	nt	nt	nt	nt	nt	nt	nt
C=CCn1cccc(/C=C/C(=O)c2ccc(C(C)(C)C)cc2)c1=S	-2	?	-10%	-7%	0%	nt	7.1*	7.1µM*	?	?
Cc1nc2ccc(N=NN(C)C)cc2[nH]1	2	50µM*	-12%	?	0%	nt	21*	?	7%	?

Assay outcomes (PubChem BioAssay)
